Data: paper doi:10.1101/2024.03.05.583629

Key:
pT7_6His-AlfaTag-HOXD13 = pT7_6His-AlfaTag-HOXD13 (human, UniProt P35453 263-343); assay: PADIT-seq; settings: dsDNA, one strand shown
pT7_6His-AlfaTag-ZIF268 = pT7_6His-AlfaTag-ZIF268 (human, UniProt P18146 335-423); assay: PADIT-seq; settings: dsDNA, one strand shown

Chain of pT7_6His-AlfaTag-HOXD13 (P35453 263-343): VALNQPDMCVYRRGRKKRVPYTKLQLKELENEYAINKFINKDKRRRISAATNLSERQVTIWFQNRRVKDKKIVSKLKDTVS

Row | Sequence | binding signal (pT7_6His-AlfaTag-HOXD13) [log2FC] | binding signal (pT7_6His-AlfaTag-ZIF268) [log2FC]
1 | CTCGAGGATATCAAGATCTGGCCTCGGCCTTTTAGGGGGAACCTCTAGCTAGCCGACTCACTATAGGGATAATCGCCCTGAGCAAAGACC | 1.1 ± 0.083 | –
2 | CTCGAGGATATCAAGATCTGGCCTCGGCATTTTAGAGGGAACCTCTAGCTAGCCGACTCACTATAGGGATAATCGCCCTGAGCAAAGACC | 1.43 ± 0.0957 | –
3 | CTCGAGGATATCAAGATCTGGCCTCGGCCGACTAAAAGGAACCTCTAGCTAGCCGACTCACTATAGGGATAATCGCCCTGAGCAAAGACC | -0.753 ± 0.121 | –
4 | CTCGAGGATATCAAGATCTGGCCTCGGCGTCTTAAAAGGAACCTCTAGCTAGCCGACTCACTATAGGGATAATCGCCCTGAGCAAAGACC | 1.44 ± 0.067 | –
5 | CTCGAGGATATCAAGATCTGGCCTCGGCGTTTTACCCGGAACCTCTAGCTAGCCGACTCACTATAGGGATAATCGCCCTGAGCAAAGACC | -0.0427 ± 0.101 | –
6 | CTCGAGGATATCAAGATCTGGCCTCGGCCTTTTATTCGGAACCTCTAGCTAGCCGACTCACTATAGGGATAATCGCCCTGAGCAAAGACC | 1.67 ± 0.077 | –
7 | CTCGAGGATATCAAGATCTGGCCTCGGCAATCTAAAAGGAACCTCTAGCTAGCCGACTCACTATAGGGATAATCGCCCTGAGCAAAGACC | -0.296 ± 0.111 | –
8 | CTCGAGGATATCAAGATCTGGCCTCGGCTTTTTAATAGGAACCTCTAGCTAGCCGACTCACTATAGGGATAATCGCCCTGAGCAAAGACC | 2.75 ± 0.0795 | –
9 | CTCGAGGATATCAAGATCTGGCCTCGGCATTTTAAACGGAACCTCTAGCTAGCCGACTCACTATAGGGATAATCGCCCTGAGCAAAGACC | 1.29 ± 0.0911 | –
10 | CTCGAGGATATCAAGATCTGGCCTCGGCGAAATAAAAGGAACCTCTAGCTAGCCGACTCACTATAGGGATAATCGCCCTGAGCAAAGACC | 1.47 ± 0.0776 | –
11 | CTCGAGGATATCAAGATCTGGCCTCGGCCGCTTAAAAGGAACCTCTAGCTAGCCGACTCACTATAGGGATAATCGCCCTGAGCAAAGACC | 0.46 ± 0.0911 | –
12 | CTCGAGGATATCAAGATCTGGCCTCGGCGAGTTAAAAGGAACCTCTAGCTAGCCGACTCACTATAGGGATAATCGCCCTGAGCAAAGACC | 0.985 ± 0.0828 | –
13 | CTCGAGGATATCAAGATCTGGCCTCGGCGCTCTAAAAGGAACCTCTAGCTAGCCGACTCACTATAGGGATAATCGCCCTGAGCAAAGACC | 0.0795 ± 0.0859 | –
14 | CTCGAGGATATCAAGATCTGGCCTCGGCGCGATAAAAGGAACCTCTAGCTAGCCGACTCACTATAGGGATAATCGCCCTGAGCAAAGACC | 1.22 ± 0.0747 | –
15 | CTCGAGGATATCAAGATCTGGCCTCGGCTTTTTATGTGGAACCTCTAGCTAGCCGACTCACTATAGGGATAATCGCCCTGAGCAAAGACC | 2.89 ± 0.0872 | –
16 | CTCGAGGATATCAAGATCTGGCCTCGGCTAAATAAAAGGAACCTCTAGCTAGCCGACTCACTATAGGGATAATCGCCCTGAGCAAAGACC | 1.68 ± 0.0988 | –
17 | CTCGAGGATATCAAGATCTGGCCTCGGCTTTTTATCTGGAACCTCTAGCTAGCCGACTCACTATAGGGATAATCGCCCTGAGCAAAGACC | 0.754 ± 0.104 | –
18 | CTCGAGGATATCAAGATCTGGCCTCGGCCTTTTACATGGAACCTCTAGCTAGCCGACTCACTATAGGGATAATCGCCCTGAGCAAAGACC | 1.85 ± 0.0771 | –
19 | CTCGAGGATATCAAGATCTGGCCTCGGCATTTTAGATGGAACCTCTAGCTAGCCGACTCACTATAGGGATAATCGCCCTGAGCAAAGACC | 0.542 ± 0.096 | –
20 | CTCGAGGATATCAAGATCTGGCCTCGGCTGCATAAAAGGAACCTCTAGCTAGCCGACTCACTATAGGGATAATCGCCCTGAGCAAAGACC | 1.39 ± 0.0891 | –
21 | CTCGAGGATATCAAGATCTGGCCTCGGCAACATAAAAGGAACCTCTAGCTAGCCGACTCACTATAGGGATAATCGCCCTGAGCAAAGACC | 1.52 ± 0.0783 | –
22 | CTCGAGGATATCAAGATCTGGCCTCGGCATTTTATGTGGAACCTCTAGCTAGCCGACTCACTATAGGGATAATCGCCCTGAGCAAAGACC | 2.99 ± 0.0772 | –
23 | CTCGAGGATATCAAGATCTGGCCTCGGCCTTTTACCTGGAACCTCTAGCTAGCCGACTCACTATAGGGATAATCGCCCTGAGCAAAGACC | -0.0573 ± 0.0997 | –
24 | CTCGAGGATATCAAGATCTGGCCTCGGCTTCGTAAAAGGAACCTCTAGCTAGCCGACTCACTATAGGGATAATCGCCCTGAGCAAAGACC | 1.86 ± 0.0804 | –
25 | CTCGAGGATATCAAGATCTGGCCTCGGCGCGTGGCAGGGAACCTCTAGCTAGCCGACTCACTATAGGGATAATCGCCCTGAGCAAAGACC | -0.958 ± 0.118 | –
26 | CTCGAGGATATCAAGATCTGGCCTCGGCCTTGTAAAAGGAACCTCTAGCTAGCCGACTCACTATAGGGATAATCGCCCTGAGCAAAGACC | 2.9 ± 0.088 | –
27 | CTCGAGGATATCAAGATCTGGCCTCGGCCCTATAAAAGGAACCTCTAGCTAGCCGACTCACTATAGGGATAATCGCCCTGAGCAAAGACC | 2.89 ± 0.0925 | –
28 | CTCGAGGATATCAAGATCTGGCCTCGGCGCTATAAAAGGAACCTCTAGCTAGCCGACTCACTATAGGGATAATCGCCCTGAGCAAAGACC | 2.83 ± 0.0721 | –

Row | Sequence | binding signal (pT7_6His-AlfaTag-HOXD13) [log2FC] | binding signal (pT7_6His-AlfaTag-ZIF268) [log2FC]
29 | CTCGAGGATATCAAGATCTGGCCTCGGCGTTTTACACGGAACCTCTAGCTAGCCGACTCACTATAGGGATAATCGCCCTGAGCAAAGACC | 2.15 ± 0.0769 | –
30 | CTCGAGGATATCAAGATCTGGCCTCGGCCTTTTAACCGGAACCTCTAGCTAGCCGACTCACTATAGGGATAATCGCCCTGAGCAAAGACC | 1.24 ± 0.0724 | –
31 | CTCGAGGATATCAAGATCTGGCCTCGGCTTTTTAATTGGAACCTCTAGCTAGCCGACTCACTATAGGGATAATCGCCCTGAGCAAAGACC | 2.41 ± 0.0904 | –
32 | CTCGAGGATATCAAGATCTGGCCTCGGCATTTTAGCGGGAACCTCTAGCTAGCCGACTCACTATAGGGATAATCGCCCTGAGCAAAGACC | 0.146 ± 0.1 | –
33 | CTCGAGGATATCAAGATCTGGCCTCGGCCTAATAAAAGGAACCTCTAGCTAGCCGACTCACTATAGGGATAATCGCCCTGAGCAAAGACC | 3.06 ± 0.0911 | –
34 | CTCGAGGATATCAAGATCTGGCCTCGGCGGTCTAAAAGGAACCTCTAGCTAGCCGACTCACTATAGGGATAATCGCCCTGAGCAAAGACC | -0.664 ± 0.0879 | –
35 | CTCGAGGATATCAAGATCTGGCCTCGGCCGGCTAAAAGGAACCTCTAGCTAGCCGACTCACTATAGGGATAATCGCCCTGAGCAAAGACC | -0.621 ± 0.107 | –
36 | CTCGAGGATATCAAGATCTGGCCTCGGCTTGTGGGCGGGAACCTCTAGCTAGCCGACTCACTATAGGGATAATCGCCCTGAGCAAAGACC | -0.943 ± 0.108 | 2.19 ± 0.0788
37 | CTCGAGGATATCAAGATCTGGCCTCGGCGGAGTAAAAGGAACCTCTAGCTAGCCGACTCACTATAGGGATAATCGCCCTGAGCAAAGACC | -0.327 ± 0.108 | 0.0307 ± 0.0975
38 | CTCGAGGATATCAAGATCTGGCCTCGGCAAATTAAAAGGAACCTCTAGCTAGCCGACTCACTATAGGGATAATCGCCCTGAGCAAAGACC | 2.15 ± 0.08 | 0.0496 ± 0.0856
39 | CTCGAGGATATCAAGATCTGGCCTCGGCGTTTTAAGTGGAACCTCTAGCTAGCCGACTCACTATAGGGATAATCGCCCTGAGCAAAGACC | 0.876 ± 0.107 | 0.00666 ± 0.106
40 | CTCGAGGATATCAAGATCTGGCCTCGGCATTTTACAGGGAACCTCTAGCTAGCCGACTCACTATAGGGATAATCGCCCTGAGCAAAGACC | 3.08 ± 0.0772 | 0.116 ± 0.0849
41 | CTCGAGGATATCAAGATCTGGCCTCGGCTCCCCACGCGGAACCTCTAGCTAGCCGACTCACTATAGGGATAATCGCCCTGAGCAAAGACC | -0.217 ± 0.124 | 0.208 ± 0.106
42 | CTCGAGGATATCAAGATCTGGCCTCGGCAGGATAAAAGGAACCTCTAGCTAGCCGACTCACTATAGGGATAATCGCCCTGAGCAAAGACC | 0.374 ± 0.0721 | 0.0545 ± 0.0675
43 | CTCGAGGATATCAAGATCTGGCCTCGGCGCGTGGACTGGAACCTCTAGCTAGCCGACTCACTATAGGGATAATCGCCCTGAGCAAAGACC | -0.334 ± 0.121 | 0.0272 ± 0.108
44 | CTCGAGGATATCAAGATCTGGCCTCGGCCTTTGGGCGGGAACCTCTAGCTAGCCGACTCACTATAGGGATAATCGCCCTGAGCAAAGACC | -0.932 ± 0.115 | 0.262 ± 0.0913
45 | CTCGAGGATATCAAGATCTGGCCTCGGCATTTTAATCGGAACCTCTAGCTAGCCGACTCACTATAGGGATAATCGCCCTGAGCAAAGACC | 1.1 ± 0.0894 | 0.0175 ± 0.09
46 | CTCGAGGATATCAAGATCTGGCCTCGGCCGCCCACTTGGAACCTCTAGCTAGCCGACTCACTATAGGGATAATCGCCCTGAGCAAAGACC | -0.908 ± 0.133 | 0.543 ± 0.104
47 | CTCGAGGATATCAAGATCTGGCCTCGGCCGCCTACGCGGAACCTCTAGCTAGCCGACTCACTATAGGGATAATCGCCCTGAGCAAAGACC | -0.992 ± 0.109 | 1.76 ± 0.0783
48 | CTCGAGGATATCAAGATCTGGCCTCGGCGCGTGGGTTGGAACCTCTAGCTAGCCGACTCACTATAGGGATAATCGCCCTGAGCAAAGACC | -1.06 ± 0.134 | 2.53 ± 0.0963
49 | CTCGAGGATATCAAGATCTGGCCTCGGCGCCCCACGCGGAACCTCTAGCTAGCCGACTCACTATAGGGATAATCGCCCTGAGCAAAGACC | -0.996 ± 0.127 | 0.0171 ± 0.103
50 | CTCGAGGATATCAAGATCTGGCCTCGGCAGTTTAAAAGGAACCTCTAGCTAGCCGACTCACTATAGGGATAATCGCCCTGAGCAAAGACC | 2.23 ± 0.0764 | 0.0518 ± 0.0805
51 | CTCGAGGATATCAAGATCTGGCCTCGGCCGCCTAAAAGGAACCTCTAGCTAGCCGACTCACTATAGGGATAATCGCCCTGAGCAAAGACC | -0.524 ± 0.115 | 0.0248 ± 0.0968
52 | CTCGAGGATATCAAGATCTGGCCTCGGCCACATAAAAGGAACCTCTAGCTAGCCGACTCACTATAGGGATAATCGCCCTGAGCAAAGACC | 2.6 ± 0.0844 | 0.0607 ± 0.0948
53 | CTCGAGGATATCAAGATCTGGCCTCGGCTACATAAAAGGAACCTCTAGCTAGCCGACTCACTATAGGGATAATCGCCCTGAGCAAAGACC | 2.05 ± 0.0966 | 0.0761 ± 0.103
54 | CTCGAGGATATCAAGATCTGGCCTCGGCGTATGGGCGGGAACCTCTAGCTAGCCGACTCACTATAGGGATAATCGCCCTGAGCAAAGACC | -0.957 ± 0.105 | 0.246 ± 0.0831
55 | CTCGAGGATATCAAGATCTGGCCTCGGCCCTGTAAAAGGAACCTCTAGCTAGCCGACTCACTATAGGGATAATCGCCCTGAGCAAAGACC | 2.46 ± 0.085 | 0.046 ± 0.0931
